Bioassay records: PubChem BioAssay, National Center for Advancing Translational Sciences (NCATS)
The entries come from a sample that favours hits as a whole.
LDHA inh: inhibitors of human lactate dehydrogenase A. P00338. purified LDHA, NADH/diaphorase-resazurin fluorescence; active compounds read low. activity change, % (values are at about 110 or 230 µM). 480,000 compounds, 0.15% hits; in the data active = activity change below about -30%; inconclusive = mostly about -25% to -30%;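 note: plate controls were DMSO wells for no effect and wells without enzyme for full effect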
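Remaining NADH was detected by diaphorase (0.133 mg/mL) converting 37 µM resazurin to fluorescent resorufin, read at 0 and 20 minutes. The preceding 5-minute room-temperature reaction used 2 nM LDHA, 0.2 mM sodium pyruvate and 0.06 mM NADH at pH 7.4.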
RGS4 inh: human RGS4 inhibition; P49798; Transcreener GDP fluorescence polarization, RGS4-accelerated GTP hydrolysis; Potency, µM (highest dose often 114 µM), inactives show top-dose activity change, negative = inhibition, actives largely listed as inhibitors; 390,000 compounds, 0.039% hits; AID 504845; note: potency is the fitted concentration of half-maximal effect; % is set by controls: 0 for no effect and ±100 for the full control effect; nearly all actives have a fitted effect of over 75% in size
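MLSMR compounds (23 nl, pin-transferred) preincubated 10 min at room temperature with a 500nM (2x) first reagent, then RGS4 at 900nM (2x) plus Transcreener GDP mix added; fluorescence polarization (620/688 nm) read before and after 90 min at 30 °C.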
ClpP mod: qHTS Assay for Activators of ClpP | purified B. subtilis ClpP, FRET peptide cleavage, 20 min | Potency, µM (top dose mostly 57.5 µM), for the others: top-dose activity change, negative = active | 340,000 compounds, 1.9% hits | AID 651965, 2013; active = well fitted falling curve with a large enough effect; inconclusive = small, poorly fitted or top-dose-only effect; inactive = no such curve, though single readings can be large or run the other way; note: potency is the fitted concentration of half-maximal effect; the source files actives as falling curves though it sought activators and does not explain the sign; nearly all actives have a fitted effect of over 65% in size
Target sequence (P80244 whole entry, looked up): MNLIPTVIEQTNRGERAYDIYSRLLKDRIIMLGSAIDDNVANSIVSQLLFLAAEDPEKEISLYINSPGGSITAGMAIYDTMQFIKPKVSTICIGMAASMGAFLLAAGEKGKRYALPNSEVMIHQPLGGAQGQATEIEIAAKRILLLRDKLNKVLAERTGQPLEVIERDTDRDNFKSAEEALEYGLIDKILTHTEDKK
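FRET quenching reversal measured ClpP activation: 10 microg/mL B. subtilis ClpP at pH 8 with the FRET-FV decapeptide, read at 430 nm after 320 nm excitation. The 20-min minus 0-min signal was scaled between DMSO/no-enzyme wells and ADEP (5.8 microM final).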
ASM inhibitor: inhibitors of human secretory acid sphingomyelinase; placental ASM, HMU-PC fluorogenic substrate, 60 min; AID 504937; 340,000 compounds, 0.006% hits; P17405; Potency, µM (series often up to 57.5 µM), for inactives: at the top dose activity change, negative = inhibition, actives largely listed as inhibitors; note: potency is the fitted concentration of half-maximal effect
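Fluorescence read-out (Ex 386 nm, Em 447 nm) after stopping the reaction at pH 10. Enzyme: ASM from human placenta; substrate HMU-PC0, 9 uM final; 60 min, 37 °C. Compound preincubation 10 min, ambient temperature.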
Mito fusion act: inhibitors of mitochondrial division or activators of mitochondrial fusion; Potency, µM (titrated, usually from 46.1 µM), inactives show at the highest dose growth rescue (activation), most hits filed as activators; 320,000 compounds, 0.23% hits; S. cerevisiae fusion-defective mutant growth rescue, CellTiterGlo 48 h; AID 485298; note: potency is the fitted concentration of half-maximal effect; % of control where 0% means no effect; nearly all actives have a fitted effect of over 45% in size
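Compounds are tested for their ability to restore growth of mitochondrial fusion-defective yeast strains at non-permissive 37C in YPEG medium over 48 hours. Viability is quantified by luciferase luminescence.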
mIDH1 inhibitor: human IDH1 R132H inhibition | 390,000 compounds, 0.093% hits | Potency, µM (titrated, usually from 76.6 µM), inactives show top-dose activity change, negative = inhibition, most hits filed as inhibitors | IDH1-R132H enzyme, NADPH consumption, diaphorase/resazurin fluorescence | O75874; note: potency is the fitted concentration of half-maximal effect; % is set by controls: 0 for no effect and ±100 for the full control effect; nearly all actives have a fitted effect of over 65% in size
Target sequence (O75874 whole entry R132H, stated change not applied): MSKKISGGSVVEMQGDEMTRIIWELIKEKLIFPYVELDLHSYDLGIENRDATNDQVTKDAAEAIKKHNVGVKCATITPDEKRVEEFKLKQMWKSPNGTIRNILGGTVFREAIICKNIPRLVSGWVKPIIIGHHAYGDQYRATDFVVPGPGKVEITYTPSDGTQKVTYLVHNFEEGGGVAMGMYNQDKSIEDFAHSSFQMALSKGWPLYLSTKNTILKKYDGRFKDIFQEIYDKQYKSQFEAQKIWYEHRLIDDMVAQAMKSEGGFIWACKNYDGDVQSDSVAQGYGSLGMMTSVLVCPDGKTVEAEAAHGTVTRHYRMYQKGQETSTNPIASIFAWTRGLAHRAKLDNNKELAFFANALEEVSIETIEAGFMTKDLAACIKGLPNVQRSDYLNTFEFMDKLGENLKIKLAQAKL
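IDH1-R132H (0.5 ug/mL) preincubated 30 min with compound, then NADPH (0.016 mM) and alpha-KG (2 mM) added; 80 min at RT, pH 7.5. Remaining NADPH coupled via diaphorase/resazurin to fluorescence (540/590 nm); concentration-response curves normalized to no-enzyme control.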
Starred values were filed as active, the others as inactive; i = inactive; ? = inconclusive; · = no result given; ! = not confirmed by another sample; [ ] = another dose, or the depositor's remark. Unless noted, calls come from the whole dose curve; as a rule, active = well fitted curve in the direction sought with a large enough effect; inconclusive = small, poorly fitted or top-dose-only effect, or another doubt; inactive = no such curve, though single readings can be large; an effect the other way counts as inactive or inconclusive.

SMILES | LDHA inh | RGS4 inh | ClpP mod | ASM inhibitor | Mito fusion act | mIDH1 inhibitor
CCn1c(COc2ccc(Cl)cc2)nnc1SCc1ccc(C#N)cc1 | -4 | 15%[11.4 µM] | 0% | 2% | 3% | 3%
C/C(=N\NC(=O)C1(C)CC1(Br)Br)c1cccc(NC(=O)C2CCC2)c1 (stereo not given) | -5 | 18% | 22µM* | 1% | 9% | 5%
CCN(C(=O)COc1ccc(C)nc1[N+](=O)[O-])C1CCS(=O)(=O)C1 (stereo not given) | -7 | 12% | 10µM* | 4% | -1% | -2%
CC(=O)Nc1ccc(NC(=O)C(C)OC(=O)c2cccc(S(=O)(=O)N3CCCCC3)c2)cc1 (stereo not given) | 3 | 7% | 28µM* | -1% | 0% | 2%
O=C1CSC2(C(=O)Nc3ccccc32)N1c1cc(Cl)cc(Cl)c1 (stereo not given) | 3 | · | · | · | · | ·
NNc1ccc(NS(=O)(=O)c2ccc(Cl)cc2)cc1[N+](=O)[O-] | 12 | · | · | · | · | ·
Fc1cccc(-c2nc(CN3CCCC3c3nnc4ccccn34)co2)c1 (stereo not given) | -1 | · | · | · | · | ·
OC(Cn1cnnc1)c1ccccc1 (stereo not given) | -37* | -4% | · | 2% | 5% | 0%
Cc1ccc(OCc2ccc(-c3nc(C#N)c(N4CCC(C)CC4)o3)o2)cc1 | -1 | -10% | 4% | · | · | 0%
CCSc1nnc(-c2cccs2)o1 | -2 | -11% | 28µM* | 2% | 0% | 4%
C=CCSC1=C(C#N)C(c2ccccc2C)CC(=O)N1 (stereo not given) | -1 | ? | 28µM* | -2% | 6% | 4%
Cc1nn2c(N)c(C#N)cnc2c1-c1ccccc1 | -5 | -24% | -16% | -1% | 16% | 3%
COc1ccc2[nH]c(=O)c(CN(C(=O)NC3CCCCC3)C3CCCCC3)cc2c1 | 1 | 16% | ? | 2% | 1% | -3%
O=C(Cn1c(=O)n(Cc2nc(-c3ccccc3)no2)c(=O)c2cc3c(cc21)OCO3)Nc1ccc(Cl)cc1 | -15 | 19% | 13µM* | · | · | -1%
CC(C)c1nc(N2CCOCC2)c(C#N)c2c1CCC2 | -1 | 10% | 25µM* | 5% | 4% | -5%
CC(C)CNc1oc(-c2ccccc2F)nc1C#N | -36* | · | · | · | · | ·
CN(C)CCCNC(N)=O | 1 | · | · | · | · | ·
CCc1cc(C(=O)c2ccc(OC)cc2)c(NC(=O)CN2CCCCC2)s1 | 1 | 22% | -1% | -1% | 1% | -7%
COc1cccc(-c2ccc(-c3noc(-c4ccncc4)n3)c(OC)n2)c1 | 1 | · | · | · | · | ·
CC1(C)Cc2c(C#N)c(N3CCN(C(=O)c4ccccc4Cl)CC3)nc(-c3ccco3)c2CS1 | -1 | ? | 28µM* | 361% | -19% | -2%
CCNC(=O)c1cc2c(=O)n3cccc(C)c3nc2n(CCc2ccccc2)c1=N | -6 | -38% | ? | 237% | 7% | 1%
COc1ccccc1NC(=S)N/N=C1\CC(C)(C)Oc2ccc(O)cc21 | -6 | -9% | 25µM* | 64% | 4% | 2%
CC(=O)c1cn(CCOc2cc(C)ccc2C)c2ccccc12 | 1 | -8% | · | -11% | 8% | 5%
COc1ccc(-c2ccc3c(N)c(C(=O)NCc4ccc(C)cc4)sc3n2)cc1 | -13 | 12% | 11µM* | · | · | -5%
COc1ccc(-c2cc(=O)oc3cc4occ(-c5ccc(F)cc5)c4cc23)cc1 | 6 | · | · | · | · | ·
SMILES | LDHA inh | RGS4 inh | ClpP mod | ASM inhibitor | Mito fusion act | mIDH1 inhibitor
CCc1ccc(OCc2nnc(SCc3cc(=O)c4ccccc4[nH]3)n2CC)cc1 | -2 | · | · | · | · | ·
COc1cc(/C=C/C(=O)c2c(O)ccc3c(C)cc(=O)oc23)ccc1O | -3 | -19%[11.4 µM] | 28µM*! | -10% | -13% | 4%
CCNc1cc2n(c(=O)n1)CCc1cc(OC)c(OC)cc1-2 | -2 | 9% | 28µM* | 42% | 3% | 6%
COc1cccc(-n2cnc3sc4c(c3c2=O)CCC4)c1 | 7 | -15% | 32µM* | 2% | 5% | 15%
CCC(C)NC(=O)Cn1c(-c2cccs2)cc2cc(Cl)ccc21 (stereo not given) | -7 | 4% | ? | · | · | -5%
COc1cc(/C=N/O)ccc1OCc1ccc(NC(C)=O)cc1 | 3 | · | · | · | · | ·
CCOC(=O)c1cnc(Cc2ccccc2)[nH]c1=O | -1 | 6% | -1% | 2% | 0% | -8%
COc1ccc(-c2nc(CS(=O)CC(=O)NCc3ccc(F)cc3)c(C)o2)cc1OC (stereo not given) | 10 | -21% | 28µM* | · | · | -19%
CC1CC(C)CN(C(=O)c2ccc(C(C)(C)C)cc2)C1 (stereo not given) | 8 | · | · | · | · | ·
CCN(CC)CCNC(=O)c1ccc2ccccc2n1 | 5 | · | · | · | · | ·
Cc1ccc(-c2oc3ncnc(N)c3c2-c2ccc(C)cc2)cc1 | -4 | 10% | 28µM* | 19% | 3% | 0%
O=C(Nc1cccc(Br)c1)c1ccccc1-c1ccccc1 | -11 | -2% | -2% | -11% | 16µM* | -2%
CCC(=O)Oc1ccc2oc(=O)cc(C)c2c1 | -3 | -28% | -6% | 1% | -5% | 1%
Cc1ccc(C(C)C)c(OCC(=O)Nc2ccc(N3CCN(C(=O)c4ccco4)CC3)cc2)c1 | 7 | · | · | · | · | ·
Cc1cccn2c(=O)c3cc(C(=O)NCc4ccccc4)c(=N)n(CCCN4CCOCC4)c3nc12 | 0 | -30% | 3% | i | · | 5%
CC(=O)Nc1sc(C)c(C)c1C(=O)OCC(=O)N(C)C1CCS(=O)(=O)C1 (stereo not given) | -8 | -9% | 35µM* | 0% | -2% | 1%
Cc1cc(=O)oc2ccc(OC(C)C(=O)O)cc12 (stereo not given) | -7 | -20% | 32µM* | 14% | -1% | 3%
COc1ccc2[nH]c(=O)c(CN(CCO)C(=O)c3cccs3)cc2c1 | 3 | -17% | -29% | 24% | 2% | 0%
CCOC(=O)c1cc2c(=O)n3cccc(C)c3nc2n(Cc2ccco2)c1=NC(=O)c1cccnc1 | 0 | -36% | 14µM* | 477% | -5% | ?
CCOc1cc2c(C#N)c(N3CCOCC3)nc(N)c2c(N)n1 | 6 | 3% | 32µM* | 360% | 1% | 6%
O=C(/C=C/c1cccs1)N(Cc1ccco1)C1CC1 | -1 | · | · | · | · | ·
